Results published in PubChem BioAssay (NCATS).
Active and inactive are the calls of the source. The call rests on the fitted dose curve; in most records, active means well fitted inhibition curve with a large enough effect; inconclusive means small, poorly fitted or top-dose-only effect; inactive means flat fitted curve, though single readings scatter. Residues, ends and D or L forms follow the SMILES beside them. *: point of attachment. Cbz = O=C(OCc1ccccc1)*

Target: DNA polymerase III PolC-type (Bacillus subtilis (strain 168)) (UniProt P13267)
Test: qHTS Validation Assay for the Inhibitors of DNA Replication in Gram-Positive Bacteria (AID 485295);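 further: reconstituted holoenzyme with PolC plus beta clamp SSB and primase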
Settings: Gram-positive bacterial DNA replication assay; series mostly up to 57.1 µM; activity change, negative = inhibition: at the top concentration
Procedure: B Subtilis DNA polymerase III holoenzyme complex was assayed for DNA production by fluorescent detection of the double-stranded DNA product with PicoGreen dye. The holoenzyme complex was reconstituted from the following purified protein components: DNA Polymerase III, beta subunit processivity factor, SSB single-stranded DNA binding protein, and Primase. Single-stranded, circular M13Gori was used as a substrate with dNTPs and NTPs also supplied to the substrate reagent. Compounds from the NCGC collection were incubated with the holoenzyme mixture for […] at room temperature to allow binding to occur, and then the reaction was started by the addition of substrate. After 30 min incubation at room temperature, PicoGreen solution containing EDTA was added to stop the reaction and to visualize the double-stranded DNA produced. Reaction progress was measured in a ViewLux CCD imager in fluorescence intensity mode by using 480 nm excitation and 540 nm emission filter set.
1. Thaw screening compounds.
2. Label assay plates. Prepare pipette tips, reagent reservoirs, buffers and controls.
1. Thaw Enzymes, DNA template, Nucleotides and PicoGreen dye concentrate. Thawed enzymes are stable on ice for ~1
week. Other thawed components are stable indefinitely.
2. Prepare sufficient quantities of Enzyme, Substrate and PicoGreen Quench mixes (according to Table II). For the number of
compound plates being screened.
3. Ensure that the tip wash station reservoirs have clean water and turn on recirculating chiller so that the chilled deck position
1. Load 2 uL of EDTA controls (250 mM, Background, 100 % inhibition) and 2 uL of DMSO controls (Negative control, 0%
inhibition) in the screening plates (flat-bottomed black 384-well polypropylene, Greiner Bio-one).
2. Place Enzyme mix reservoir on the chiller position of the liquid handler deck. Make sure that chiller will maintain
temperature of Enzyme mix at 4degC. Substrate mix and PicoGreen Quench can be stored at room temp.
3. Program liquid handling robotics to dispense 18 uL of Enzyme mix into assay plates. Wash tips.
4. Aspirate and dispense 2 uL of compound from compound plates, mix and Incubate at room temperature for 10 minutes.
5. Aspirate 5 ul of Substrate mix, dispense into assay plates and mix by pipetting. Wash tips.
6. Incubate at room temperature (21 +/- 1 deg C) for 20 minutes.
7. Quench reactions by addition of 25 uL PicoGreen Quench mix and mix by pipetting (using HTS robotics or bulk reagent
dispenser such as a Multidrop or uFill). Keep plates in the dark or stacked until ready to read fluorescence.
8. Read fluorescence intensity of plates on plate reader using "Fluorescein (Ex 485 nm/ Em 535 nm, 0.1s)" setting.

Sequence of DNA polymerase III PolC-type (Bacillus subtilis (strain 168)) (P13267 whole entry, looked up): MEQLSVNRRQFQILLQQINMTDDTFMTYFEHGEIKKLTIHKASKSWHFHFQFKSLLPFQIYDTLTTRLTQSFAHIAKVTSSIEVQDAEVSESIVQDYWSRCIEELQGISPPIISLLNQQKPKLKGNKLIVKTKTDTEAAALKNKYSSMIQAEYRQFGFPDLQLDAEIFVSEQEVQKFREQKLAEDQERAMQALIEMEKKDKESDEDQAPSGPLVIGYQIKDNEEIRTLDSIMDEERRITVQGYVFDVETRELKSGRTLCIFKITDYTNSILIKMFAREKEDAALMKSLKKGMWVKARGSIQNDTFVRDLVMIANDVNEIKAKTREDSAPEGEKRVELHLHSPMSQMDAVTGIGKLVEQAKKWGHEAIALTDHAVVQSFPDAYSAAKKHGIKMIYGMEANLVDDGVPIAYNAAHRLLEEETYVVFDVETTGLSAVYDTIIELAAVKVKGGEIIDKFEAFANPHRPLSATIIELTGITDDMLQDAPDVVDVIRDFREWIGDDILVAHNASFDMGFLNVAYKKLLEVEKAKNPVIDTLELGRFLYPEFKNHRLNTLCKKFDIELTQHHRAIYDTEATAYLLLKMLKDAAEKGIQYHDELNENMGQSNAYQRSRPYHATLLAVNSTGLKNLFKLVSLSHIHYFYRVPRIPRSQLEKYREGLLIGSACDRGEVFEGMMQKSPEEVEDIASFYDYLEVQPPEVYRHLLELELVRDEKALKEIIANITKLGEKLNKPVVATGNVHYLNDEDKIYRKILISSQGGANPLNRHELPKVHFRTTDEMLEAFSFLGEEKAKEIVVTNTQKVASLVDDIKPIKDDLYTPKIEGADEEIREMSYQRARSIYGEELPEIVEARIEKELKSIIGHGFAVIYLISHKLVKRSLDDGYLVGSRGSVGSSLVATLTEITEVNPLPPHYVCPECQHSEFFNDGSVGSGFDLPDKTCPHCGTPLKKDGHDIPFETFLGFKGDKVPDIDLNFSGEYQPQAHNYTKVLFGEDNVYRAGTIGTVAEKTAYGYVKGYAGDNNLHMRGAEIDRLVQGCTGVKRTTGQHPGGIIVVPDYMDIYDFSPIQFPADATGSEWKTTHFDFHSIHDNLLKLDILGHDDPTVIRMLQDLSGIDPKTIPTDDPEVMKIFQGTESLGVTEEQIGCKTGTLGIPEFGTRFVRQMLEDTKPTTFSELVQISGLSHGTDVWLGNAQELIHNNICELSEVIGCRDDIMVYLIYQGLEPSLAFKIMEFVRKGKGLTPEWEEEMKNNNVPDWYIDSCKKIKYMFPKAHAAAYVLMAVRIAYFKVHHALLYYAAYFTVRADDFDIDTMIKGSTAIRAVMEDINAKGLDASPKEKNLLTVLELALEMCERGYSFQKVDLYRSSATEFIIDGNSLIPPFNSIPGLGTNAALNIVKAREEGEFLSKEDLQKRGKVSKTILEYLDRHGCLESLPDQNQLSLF

Structure (SMILES) | activity change, negative = inhibition
CC(=O)O[C@H]1Cc2ccccc2N(C(N)=O)c2ccccc21 | 3.63% (inactive)
CC(C)[C@H](NC(=O)OCc1ccccc1)C(=O)N[C@H](C=O)Cc1ccccc1 (Cbz-Val-Phe-aldehyde) | -8.53% (inactive)
C[C@]12C=CC(=O)C=C1CC[C@@H]1C2=CC[C@]2(C)[C@@H](C(=O)CN3CCN(c4cc(N5CCCC5)nc(N5CCCC5)n4)CC3)CC[C@@H]12 | -2.6% (inactive)
NC[C@@H]1O[C@H](c2ccccc2)Cc2c1ccc(O)c2O | -0.766% (inactive)
CCCCCCC(=O)OC1CC(C)(C)NC(C)(C)C1 | -8.57% (inactive)
O=C(c1ccc2c(c1)OCCO2)N1CCCCC1 | -1.28% (inactive)
NCC(O)c1ccc(O)c(O)c1 (stereo not given) | 4.69% (inactive)
CC(=O)O[C@H]1CC2(C)[C@@H](C[C@@H](O)[C@H]3[C@@]4(C)CC[C@@H](O)[C@@H](C)[C@@H]4CC[C@@]32C)C1=C(CCC=C(C)C)C(=O)O (stereo not given in full) | -0.0091% (inactive)
Cn1c(=O)c2[nH]c(-c3ccc(S(=O)(=O)O)cc3)nc2n(C)c1=O | 3.13% (inactive)
CCCCOC(=O)NS(=O)(=O)c1sc(CC(C)C)cc1-c1ccc(Cn2c(CC)nc3c(C)cc(C)nc32)cc1 | -20.5% (inactive)
O=c1ccc2c(OCCCCc3ccccc3)c3ccoc3cc2o1 | 2.13% (inactive)
C[C@H]1CC2C3CCC4=CC(=O)C=C[C@]4(C)[C@@]3(Cl)[C@@H](O)C[C@]2(C)[C@@]1(O)C(=O)CO (stereo not given in full) | -1.58% (inactive)
NC1(C(=O)O)CC1 | -4.08% (inactive)
CN(C)S(=O)(=O)c1ccc2c(c1)/C(=C/c1cc3c([nH]1)CCCC3)C(=O)N2 | 2.96% (inactive)
Cc1ccc([N+](=O)[O-])cc1S(=O)(=O)N(C)C | -4.53% (inactive)
CN1C2CCC1CC(OC(c1ccccc1)c1ccccc1)C2 (stereo not given) | 6.52% (inactive)
c1ccc2c(c1)CC(N1CCN(c3cccc4c3OCCO4)CC1)C2 | -3.11% (inactive)
O=c1onc2cnc3ccccc3n12 | 0.465% (inactive)
Cc1ccc2c(c1)C(N1CCN(C)CC1)=Nc1cccnc1N2 | -2.04% (inactive)
C#CC(N)CCC(=O)O (stereo not given) | 3.73% (inactive)

Structure (SMILES) | activity change, negative = inhibition
CC1CCN(CC[C@H]2CCCN2S(=O)(=O)c2cccc(O)c2)CC1 | -2.42% (inactive)
CNC(=O)c1cc2c(cn1)[nH]c1ccccc12 | 3.07% (inactive)
C#CCn1c(=O)c2c(ncn2C)n(C)c1=O | -2.08% (inactive)
CSc1nc(N)c2ncn([C@@H]3O[C@H](COP(=O)(O)OP(=O)(O)O)C(O)[C@H]3O)c2n1 (stereo not given in full) | -2.22% (inactive)
NCCCCN | -3.88% (inactive)
N=C(N)c1ccccc1 | 6.83% (inactive)
Nc1ncnc2c1ncn2C1CCCC1 | 5.91% (inactive)
N[C@@H](CCC(=O)N[C@H](CSN=O)C(=O)NCC(=O)O)C(=O)O | 1.59% (inactive)
CSC(N)=NCCC[C@H](N)C(=O)O | 3.42% (inactive)
CNc1ncnc2c1ncn2[C@H]1C[C@H](OP(=O)(O)O)[C@@H](COP(=O)(O)O)O1 | 3.93% (inactive)
N=C(N)SCCc1cnc[nH]1 | -3.11% (inactive)
c1ccc2c(c1)CCC[C@H]2Nc1nc2ccccc2[nH]1 | 6.74% (inactive)
NS(=O)(=O)c1cccc2c1c([N+](=O)[O-])cc1nc(O)c(O)nc12 | -0.218% (inactive)
CN[C@H](CC(=O)O)C(=O)O | 5.94% (inactive)
CO/N=C(\C(=O)N[C@@H]1C(=O)N2C(C(=O)O)=C(CSc3nc(=O)c(O)nn3C)CSC12)c1csc(N)n1 (stereo not given in full) | 3.2% (inactive)
OC1(c2ccc(Cl)cc2)CCN(Cc2c[nH]c3ccccc23)CC1 | 1.88% (inactive)
Cc1nc2c(OCc3ccccc3)cccn2c1CC#N | 2.26% (inactive)
NC(N)=NC(N)=Nc1ccccc1 | 1.08% (inactive)
CN1CCc2cc(Cl)c(O)cc2[C@@H](c2ccccc2)C1 | 3.86% (inactive)
CC1CCN=C(N)S1 (stereo not given) | -1.29% (inactive)
